Results: PubChem BioAssay AID1240 (Sanford-Burnham Center for Chemical Genomics, 2008)
Out of some 50,000 compounds screened, about 800 (1.6%) showed an effect of 50% or more. Shown is part of a subset that was picked to be rich in strong results.

Molecular target: Bcl-2-like protein 10 (Homo sapiens) (UniProt Q9HD36)
Test: TR3 peptide-Bcl-B binding displacers, biochemical primary FP assay, phenotype converters (AID 1240);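 note: 0% = Bcl-B with tracer peptide and DMSO and 100% = tracer peptide lacking Bcl-B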
Settings: GST-Bcl-B / FITC-TR3 peptide fluorescence polarization; stronger effect = higher value; compound at 3.75 mg/L

Chain of Bcl-2-like protein 10 (Homo sapiens) (Q9HD36 whole entry, looked up): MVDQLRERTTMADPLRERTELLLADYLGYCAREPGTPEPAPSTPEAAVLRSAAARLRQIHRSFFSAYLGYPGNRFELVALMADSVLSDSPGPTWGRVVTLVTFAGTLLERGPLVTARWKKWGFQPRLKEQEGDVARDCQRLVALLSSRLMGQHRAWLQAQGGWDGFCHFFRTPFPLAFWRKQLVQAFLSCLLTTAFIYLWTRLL

In order of falling displacement:
1. O=c1[nH]c(O)c(C=Nc2ccc(F)c(F)c2)c(=O)[nH]1  166%
2. Cc1cc(NCCCO)n2c(nc3ccccc32)c1C#N  160%
3. CN1CCN(c2ccc3c4c(cccc24)C(=O)N(CCO)C3=O)CC1  155%
4. CCOC(=O)C1=C(C)N=c2s/c(=C\c3cccc([N+](=O)[O-])c3)c(=O)n2C1c1ccccc1F (stereo unspecified)  138%
5. Cc1cc(Nc2ccc3c(c2)OCO3)n2c(nc3ccccc32)c1C#N  135%
6. CCOC(=O)C1=C(C)N=c2s/c(=C\c3ccc(C)cc3)c(=O)n2C1c1cccc([N+](=O)[O-])c1 (stereo unspecified)  127%
7. CN(C)c1ccc(/C=c2\sc3nc4ccccc4n3c2=O)cc1  107%
8. O=c1/c(=C/c2ccccn2)sc2nc3ccccc3n12  102%
9. Cc1ccc(Sc2ccc(/C=c3\sc4nc5ccccc5n4c3=O)o2)cc1  86.8%
10. O=c1/c(=C/c2ccc([N+](=O)[O-])cc2)sc2nc3ccccc3n12  86.7%
11. O=c1/c(=C/c2ccc3c(c2)OCO3)sc2nc3ccccc3n12  69.3%
12. O=C1c2cccc3c(N4CCCCC4)ccc(c23)C(=O)N1CCO  66.1%
13. O=c1/c(=C/c2ccc(Sc3ccccc3)o2)sc2nc3ccccc3n12  48.5%
14. CC(=O)Oc1ccc(/C=c2\sc3nc4ccccc4n3c2=O)cc1  28%
15. Cc1cc(NCCCCO)n2c(nc3ccccc32)c1C#N  25.9%
16. O=C1c2cccc3c(N4CCCCC4)ccc(c23)C(=O)N1c1ccc(Cl)cn1  25.4%
17. Cc1cc(Nc2ccc3c(c2)n(C)c(=O)n3C)n2c(nc3ccccc32)c1C#N  22.5%
18. CC(=O)Nc1ccc(S(=O)(=O)/N=C2\C=CC(=O)c3ccccc32)cc1  22.2%
19. CN1CCN(C(=O)CCN2C(=O)c3cccc4cccc(c34)C2=O)CC1  18.2%
20. CCOC(=O)C1=C(C)N=c2s/c(=C\c3cccc([N+](=O)[O-])c3)c(=O)n2C1c1ccc(C)cc1 (stereo unspecified)  16.1%
21. Cc1onc(-c2ccccc2Cl)c1C(=O)Nc1sc(C)c(C)c1C#N  13.6%
22. COc1ccc(Cl)cc1C(=O)N(Cc1ccccc1)C(C)C  11.9%
23. Cc1c(Cl)cccc1NC(=O)C1c2ccccc2Oc2ccccc21  11.9%
24. CCOc1ccccc1NC(=O)C1CN(S(=O)(=O)c2ccccc2)CCN1S(=O)(=O)c1ccccc1 (stereo unspecified)  11.2%
25. O=c1/c(=C/c2ccc(-c3ccc(Cl)cc3)o2)sc2nc3ccccc3n12  10.9%
26. COc1ccc(Cl)cc1N=Cc1c(O)[nH]c(=O)[nH]c1=O  10.3%
27. CCOC(=O)C1=C(C)N=c2s/c(=C/c3cccc([N+](=O)[O-])c3)c(=O)n2C1c1ccccc1Cl (stereo unspecified)  10.2%
28. Cc1ccc(C(=O)COc2cc(OCC(=O)c3ccc(C)cc3)c3c(C)cc(=O)oc3c2)cc1  10%
29. CC(C)N1C(=O)c2cccc3c(N4CCCCC4)ccc(c23)C1=O  9.8%
30. CCOC(=O)c1c(-c2ccccc2)oc2ccc(OC(=O)c3ccc(OC)c(OC)c3)cc12  8.8%
31. COC(=O)C1C(=O)N(C)C(c2ccccc2)C1C(=O)OC (stereo unspecified)  8.4%
32. O=C1NC(=S)N(c2ccc(Cl)cc2)C(=O)C1=Cc1ccsc1  8.3%
33. CSc1ccc(/C=c2\sc3nc4ccccc4n3c2=O)cc1  7.3%
34. O=c1/c(=C/c2cccs2)sc2nc3ccccc3n12  7.2%
35. CCOC(=O)C1=C(C)N=c2s/c(=C/c3ccc(F)cc3)c(=O)n2C1c1cccc([N+](=O)[O-])c1 (stereo unspecified)  7.1%
36. COc1nccnc1NS(=O)(=O)c1ccc(NC(=S)NC(=O)c2ccc(F)c(F)c2)cc1  6.6%
37. COc1ccc(-c2cc(C(F)(F)F)n3ncc(C(=O)N4CCOCC4)c3n2)cc1OC  5.2%
38. CC(NC(=O)c1ccc(F)cc1)C1CC1 (stereo unspecified)  4.6%
39. O=c1/c(=C\c2ccc(OCc3ccc([N+](=O)[O-])cc3)cc2)sc2nc3ccccc3n12  4.5%
40. CCOC(=O)C1=C(C)N=c2s/c(=C\c3cccc([N+](=O)[O-])c3)c(=O)n2C1c1cccc(OC)c1 (stereo unspecified)  4.1%
41. COc1ccc(OC)c(C2NC(=S)NC(C)=C2C(=O)OCCc2ccccc2)c1 (stereo unspecified)  3.9%
42. CN1CCN(c2ccc3c4c(cccc24)C(=O)c2ccccc2-3)CC1  2.9%
43. O=c1/c(=C/c2ccc(C(F)(F)F)cc2)sc2nc3ccccc3n12  2%
44. CCCCOc1ccc(C(=O)O/N=C2/CCc3cc(OC)ccc32)cc1  2%
45. CC(C)c1ccc(/C=C2/SC(=O)N(c3ccccc3)C2=O)cc1  1.4%
46. COc1ccc2c(c1OC)C(=O)OC2Nc1cccc(F)c1 (stereo unspecified)  -0.4%
47. COC(=O)c1ccc(N2C(=O)c3cccc([N+](=O)[O-])c3C2=O)cc1  -0.7%
48. Cc1cc(Nc2ccccc2)n2c(nc3ccccc32)c1C#N  -2.8%
49. O=c1[nH]cc(N=Cc2ccccc2)c(=O)[nH]1  -2.8%
50. O=C(COc1ccccc1Cl)N1CCN(c2ccc([N+](=O)[O-])cc2)CC1  -3.3%
51. COc1ccccc1N1CCN(C(=O)COc2ccc(Cl)cc2C)CC1  -4.5%
52. CSc1ccc(-c2ncnn2-c2cccc(Cl)c2)cc1  -4.7%
53. CCn1c2ccccc2c2cc(NC(=O)Cc3ccc(OC)c(OC)c3)ccc21  -5.2%
54. O=C1CSC(c2cn(-c3ccccc3)nc2-c2ccc(Cl)cc2)N1Cc1ccccc1 (stereo unspecified)  -6.5%
55. O=c1[nH]c(=S)[nH]c(O)c1C=Nc1ccc(Cl)c(Cl)c1  -7%
56. O=c1/c(=C/c2cc([N+](=O)[O-])ccc2Cl)sc2nc3ccccc3n12  -7.5%
57. O=C(Nc1ccc(Cl)c(Cl)c1)c1ccc([N+](=O)[O-])o1  -8%
58. Cc1ccsc1/C=c1\sc2nc3ccccc3n2c1=O  -8.5%
59. COc1ccc(CSc2nc3ccccc3n2C)cc1F  -9.9%
60. CCOc1ccccc1/C=N/Nc1nnc(-c2ccccc2)c(=O)[nH]1  -10.7%
61. CCc1nc2ccccc2n1CC(O)COC1CCCCC1 (stereo unspecified)  -10.7%
62. CCOc1ccc(NC(=O)CC2S/C(=N\N=C(/C)c3cccc(NC(C)=O)c3)NC2=O)cc1 (stereo unspecified)  -11%
63. Cc1cc2nc3s/c(=C/c4ccc5c(c4)OCO5)c(=O)n3c2cc1C  -11.4%
64. C/C(=N/NC(=O)c1cccnc1)c1cc(O)ccc1O  -12%
65. COc1ccc(/C=C2\C(=O)NN(c3ccc(Cl)c(Cl)c3)C2=O)cc1OC  -13.2%
66. Cc1cc(NCCCN(C)C)n2c(nc3ccccc32)c1C#N  -13.5%
